# Experimental data taken from PubChem BioAssay (NCATS).
# Inconclusive results are not listed. The list shows a part of the results. Activity calls are given as the source filed them. Unless noted, the call rests on the fitted dose curve; in most records, active means well fitted curve in the direction sought with a large enough effect; inconclusive means small, poorly fitted or top-dose-only effect, or another doubt; inactive means no such curve, though single readings can be large; an effect the other way counts as inactive or inconclusive.
# Assays:
# [1] = biological target: Tyrosine-protein kinase Yes (Homo sapiens) (UniProt P07947); assay: qHTS for small molecule inhibitors of Yes1 kinase: Primary Screen (AID 686947); details: Yes1 kinase biochemical qHTS inhibition; further: potency means the concentration at half of the fitted maximal effect; nearly all actives have a fitted effect of over 60% in size
# Outline: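 ADP-Glo luminescence readout; final 4 nM Yes1, 0.1 mM ATP, 0.3 mg/mL poly(E4Y), Tris pH 7.5, MgCl2, DTT, Brij-35. 20 min compound preincubation, 60 min reaction at RT. Normalized to DMSO wells with and without enzyme.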
# [2] = qHTS for small molecule inhibitors of Yes1 kinase: Counter Assay (AID 686950);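 further: no kinase present so only ADP-Glo detection of a fixed ADP amount is tested; luminescence from ADP-Glo reporting ADP in a fixed ATP and ADP mixture; 0% = DMSO wells with ATP plus ADP and -100% = ATP-only wells without ADP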
# Outline: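 Enzyme-free detection counter-screen: compounds preincubated 20 min in buffer, then 0.08 mM ATP plus 0.02 mM ADP added for 60 min at room temperature; ADP-Glo luminescence. Buffer 50 mM Tris pH 7.5, 10 mM MgCl2, 150 mM NaCl; normalized to ATP+ADP and ATP-only controls.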
# [3] = biological target: Bifunctional 3'-5' exonuclease/ATP-dependent helicase WRN (Homo sapiens) (UniProt Q14191); assay: qHTS for Inhibitors of WRN Helicase: Confirmatory Assay for Cherry-picked Compounds. (AID 720497); further: nearly all actives have a fitted effect of over 65% in size
# Bifunctional 3'-5' exonuclease/ATP-dependent helicase WRN (Homo sapiens), sequence (Q14191 whole entry, looked up): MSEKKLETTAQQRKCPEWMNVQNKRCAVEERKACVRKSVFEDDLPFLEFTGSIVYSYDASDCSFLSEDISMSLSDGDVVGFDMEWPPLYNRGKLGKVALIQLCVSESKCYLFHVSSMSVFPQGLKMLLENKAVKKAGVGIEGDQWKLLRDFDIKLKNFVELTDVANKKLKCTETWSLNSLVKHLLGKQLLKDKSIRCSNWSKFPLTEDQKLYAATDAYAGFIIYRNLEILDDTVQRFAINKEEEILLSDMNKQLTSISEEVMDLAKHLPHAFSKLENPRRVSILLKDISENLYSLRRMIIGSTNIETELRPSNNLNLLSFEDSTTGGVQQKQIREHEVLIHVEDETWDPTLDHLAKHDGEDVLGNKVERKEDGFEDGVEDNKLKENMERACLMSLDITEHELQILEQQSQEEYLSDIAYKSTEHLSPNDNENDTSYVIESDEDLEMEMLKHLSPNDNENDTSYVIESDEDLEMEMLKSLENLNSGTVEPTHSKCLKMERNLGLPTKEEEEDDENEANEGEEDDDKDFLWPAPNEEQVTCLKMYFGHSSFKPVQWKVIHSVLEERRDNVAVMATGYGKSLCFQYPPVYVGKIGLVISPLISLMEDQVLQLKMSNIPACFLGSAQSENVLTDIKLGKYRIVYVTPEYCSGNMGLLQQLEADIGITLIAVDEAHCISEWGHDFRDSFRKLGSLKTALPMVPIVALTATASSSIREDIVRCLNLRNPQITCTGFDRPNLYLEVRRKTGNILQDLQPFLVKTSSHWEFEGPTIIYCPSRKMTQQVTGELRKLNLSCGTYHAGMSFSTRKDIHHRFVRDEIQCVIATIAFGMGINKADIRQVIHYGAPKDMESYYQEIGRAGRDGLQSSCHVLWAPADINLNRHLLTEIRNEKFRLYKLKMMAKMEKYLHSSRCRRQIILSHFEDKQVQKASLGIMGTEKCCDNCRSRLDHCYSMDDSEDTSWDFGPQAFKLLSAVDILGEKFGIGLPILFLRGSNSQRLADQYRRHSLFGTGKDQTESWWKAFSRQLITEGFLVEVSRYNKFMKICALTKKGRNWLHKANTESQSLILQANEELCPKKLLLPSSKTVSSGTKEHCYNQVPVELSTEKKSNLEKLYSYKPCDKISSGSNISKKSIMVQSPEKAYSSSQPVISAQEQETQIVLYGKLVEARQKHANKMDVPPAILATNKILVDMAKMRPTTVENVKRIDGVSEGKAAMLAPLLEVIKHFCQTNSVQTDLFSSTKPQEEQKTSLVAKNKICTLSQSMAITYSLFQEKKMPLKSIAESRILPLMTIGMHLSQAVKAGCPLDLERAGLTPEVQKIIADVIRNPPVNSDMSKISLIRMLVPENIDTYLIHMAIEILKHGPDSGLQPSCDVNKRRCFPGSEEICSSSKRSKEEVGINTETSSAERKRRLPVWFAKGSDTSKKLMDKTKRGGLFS
# Outline: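 Confirmatory retest of cherry-picked hits in 1536-well format. Enzyme (20 nM final) sat with compound for 15 min at room temperature before forked duplex substrate (100 nM) and ATP (2 mM) were added, and unwinding was followed kinetically by red fluorescence.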
# [4] = qHTS for Inhibitors of WRN Helicase: Thiazole Orange DNA Binding Counterscreen (AID 720499);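 further: drop in dye fluorescence marks compound binding to DNA; on the % scale 0 is the no-effect control and ±100 the full control effect; nearly all actives have a fitted effect of over 60% in size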
# Outline: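 Fluorescence at 530 nm (excitation 480 nm) is measured after compounds incubate 15 min at room temperature with unlabeled DNA (50 nM) bound to thiazole orange (100 nM). Decreased signal indicates nonspecific DNA binding.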
# [5] = biological target: RecQ-like DNA helicase BLM (Homo sapiens) (UniProt P54132); assay: qHTS for Inhibitors of WRN Helicase: BLM Helicase Counterscreen for WRN Inhibitors (AID 720503);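 further: plate controls were DMSO vehicle for no effect and enzyme-free control wells for full effect; nearly all actives have a fitted effect of over 60% in size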
# RecQ-like DNA helicase BLM (Homo sapiens), sequence (P54132 whole entry, looked up): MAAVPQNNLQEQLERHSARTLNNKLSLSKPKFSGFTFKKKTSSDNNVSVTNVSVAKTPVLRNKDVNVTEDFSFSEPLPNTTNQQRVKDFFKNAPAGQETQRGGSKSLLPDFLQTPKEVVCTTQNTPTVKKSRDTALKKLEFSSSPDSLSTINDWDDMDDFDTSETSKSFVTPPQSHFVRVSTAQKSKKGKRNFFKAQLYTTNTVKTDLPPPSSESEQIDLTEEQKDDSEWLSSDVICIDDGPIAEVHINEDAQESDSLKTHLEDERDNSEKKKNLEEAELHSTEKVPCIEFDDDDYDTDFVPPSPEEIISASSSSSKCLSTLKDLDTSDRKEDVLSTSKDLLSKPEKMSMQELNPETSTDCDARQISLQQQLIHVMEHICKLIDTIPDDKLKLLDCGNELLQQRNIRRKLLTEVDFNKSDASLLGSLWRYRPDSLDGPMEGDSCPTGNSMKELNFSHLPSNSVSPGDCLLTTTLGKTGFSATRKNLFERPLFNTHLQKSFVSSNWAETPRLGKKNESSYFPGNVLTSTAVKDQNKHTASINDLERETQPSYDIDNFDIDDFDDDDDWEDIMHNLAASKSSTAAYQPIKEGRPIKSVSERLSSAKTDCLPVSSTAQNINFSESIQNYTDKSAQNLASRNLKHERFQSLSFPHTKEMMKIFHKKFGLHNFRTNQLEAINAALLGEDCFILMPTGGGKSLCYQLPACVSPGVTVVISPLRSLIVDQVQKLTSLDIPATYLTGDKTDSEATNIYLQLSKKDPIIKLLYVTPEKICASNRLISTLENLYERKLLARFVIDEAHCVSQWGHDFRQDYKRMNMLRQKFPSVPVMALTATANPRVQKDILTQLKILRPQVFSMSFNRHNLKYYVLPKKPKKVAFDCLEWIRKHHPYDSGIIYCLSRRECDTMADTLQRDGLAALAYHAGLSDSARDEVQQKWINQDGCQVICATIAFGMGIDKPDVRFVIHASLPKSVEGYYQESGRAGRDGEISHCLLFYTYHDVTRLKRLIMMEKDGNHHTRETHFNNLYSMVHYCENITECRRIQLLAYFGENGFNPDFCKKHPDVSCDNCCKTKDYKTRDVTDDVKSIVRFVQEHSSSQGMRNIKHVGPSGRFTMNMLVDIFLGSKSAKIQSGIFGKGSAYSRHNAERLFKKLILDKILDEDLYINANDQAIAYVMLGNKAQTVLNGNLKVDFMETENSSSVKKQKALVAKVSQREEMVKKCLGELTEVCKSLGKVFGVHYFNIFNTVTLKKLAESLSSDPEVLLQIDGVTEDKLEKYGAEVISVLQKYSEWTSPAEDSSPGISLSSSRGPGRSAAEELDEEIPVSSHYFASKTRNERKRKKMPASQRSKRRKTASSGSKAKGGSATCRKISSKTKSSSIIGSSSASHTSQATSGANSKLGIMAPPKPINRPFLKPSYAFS
# Outline: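 Steps: compounds added to 1 nM BLM in pH 8.0 Tris buffer with 2 mM MgCl2; 15 min room-temperature incubation; substrates added (100 nM DNA, 2 mM ATP final); discontinuous kinetic fluorescence measurement, reads spaced 15 min.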
# [6] = biological target: Flap endonuclease 1 (Homo sapiens) (UniProt P39748); assay: qHTS Assay for the Inhibitors of FEN1: Confirmatory Assay for Cherry-picked Compounds (AID 720498); details: FEN1 flap cleavage, TAMRA/BHQ2 fluorogenic DNA substrate; further: potency means the concentration at half of the fitted maximal effect; nearly all actives have a fitted effect of over 60% in size
# Flap endonuclease 1 (Homo sapiens), sequence (P39748 whole entry, looked up): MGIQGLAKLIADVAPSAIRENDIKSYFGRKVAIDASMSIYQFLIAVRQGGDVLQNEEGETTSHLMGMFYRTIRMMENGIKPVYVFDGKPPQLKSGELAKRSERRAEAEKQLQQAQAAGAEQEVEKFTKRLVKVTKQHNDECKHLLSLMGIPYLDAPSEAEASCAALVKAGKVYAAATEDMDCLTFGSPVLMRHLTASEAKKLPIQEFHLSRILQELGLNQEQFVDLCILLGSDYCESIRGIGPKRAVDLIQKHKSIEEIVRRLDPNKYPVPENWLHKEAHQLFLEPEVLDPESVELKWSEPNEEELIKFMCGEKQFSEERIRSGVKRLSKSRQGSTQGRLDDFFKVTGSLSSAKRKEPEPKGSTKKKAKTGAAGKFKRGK
# Outline: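 FEN1 at 10 nM was preincubated with compound for 15 min at room temperature, then 50 nM (final) double-flap DNA substrate was added. TAMRA fluorescence released from the BHQ-2-quenched flap was read at 0 and 15 min (ex 525/em 598 nm).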
# [7] = biological target: DNA polymerase eta (Homo sapiens) (UniProt Q9Y253); assay: qHTS for Inhibitors of Polymerase Eta: Confirmatory Assay for Cherry-picked Compounds (AID 720502); details: Pol eta primer extension, TAMRA/BHQ fluorescence, 10 min; further: potency means the concentration at half of the fitted maximal effect
# DNA polymerase eta (Homo sapiens), sequence (Q9Y253 whole entry, looked up): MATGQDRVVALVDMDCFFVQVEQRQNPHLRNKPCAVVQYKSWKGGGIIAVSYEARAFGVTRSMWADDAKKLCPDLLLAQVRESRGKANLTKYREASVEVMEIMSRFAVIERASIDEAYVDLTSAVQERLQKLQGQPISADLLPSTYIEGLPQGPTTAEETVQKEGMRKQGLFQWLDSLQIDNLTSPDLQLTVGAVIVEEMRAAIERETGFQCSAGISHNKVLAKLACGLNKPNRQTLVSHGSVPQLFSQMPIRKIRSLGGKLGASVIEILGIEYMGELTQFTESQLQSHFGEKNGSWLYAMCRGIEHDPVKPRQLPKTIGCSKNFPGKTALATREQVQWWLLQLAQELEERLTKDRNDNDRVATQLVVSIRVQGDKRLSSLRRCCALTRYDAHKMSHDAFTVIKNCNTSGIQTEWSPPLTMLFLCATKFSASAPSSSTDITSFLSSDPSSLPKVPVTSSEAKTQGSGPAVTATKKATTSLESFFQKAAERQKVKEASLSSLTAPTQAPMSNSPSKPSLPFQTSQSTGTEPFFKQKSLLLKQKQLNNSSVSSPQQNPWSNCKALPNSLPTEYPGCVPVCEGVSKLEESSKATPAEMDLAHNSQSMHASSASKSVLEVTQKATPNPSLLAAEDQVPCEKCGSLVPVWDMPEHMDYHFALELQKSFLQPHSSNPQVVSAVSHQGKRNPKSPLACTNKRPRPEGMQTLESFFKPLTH
# Outline: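 Compounds are preincubated 15 min at room temperature with 10 nM human Pol eta, with buffer-only wells serving as negative control. Adding 50 nM final substrate starts the reaction, and TAMRA fluorescence is read over 10 min.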
# [8] = qHTS assay for cell viability of HEK293 cells (AID 743288); details: ATP luminescence (CellTiter-Glo), 18 h; max response: stronger effect = lower value; further: potency means the concentration at half of the fitted maximal effect; nearly all actives have a fitted effect of over 50% in size
# Outline: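 HEK293 parental, 2,000 cells/well; ≥5 h pre-incubation 37 C; pintool compound addition; 18 h, 37 C; CellTiter-Glo 30 min RT; luminescence read.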
# [9] = qHTS profiling of the MIPE4 collection as inhibitors of Plasmodium falciparum (3D7) proliferation (AID 743344; call rule not given here;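 further: scaled between DMSO vehicle wells and 0.29 µM artemisinin as full inhibition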); details: P. falciparum 3D7 in erythrocytes, SYBR Green DNA fluorescence, 72 h; at 5.51 µM (top of the series) unless noted
# Outline: (§1)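 Erythrocytes infected with P. falciparum (0.3% parasitemia, 2.5% hematocrit) incubated with compounds 72 h at 37 C, 5% CO2. Lysis with saponin/Triton buffer containing SYBR Green I, overnight at room temperature in the dark; DNA fluorescence (485/535 nm) normalised to 0.29 uM artemisinin and DMSO.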
# [10] = qHTS profiling of the MIPE4 collection as inhibitors of Plasmodium falciparum (DD2) proliferation (AID 743345; call rule not given here); details: P. falciparum Dd2 in erythrocytes, SYBR Green DNA, 72 h; at 5.51 µM (top of the series) unless noted
# Outline: as §1
# [11] = qHTS profiling of the MIPE4 collection as inhibitors of Plasmodium falciparum (DD2) proliferation (Rep 2) (AID 743346; call rule not given here); details: P. falciparum Dd2 in erythrocytes, SYBR Green DNA, 72 h; at 5.51 µM (top of the series) unless noted
# Outline: as §1
# [12] = qHTS profiling of the MIPE4 collection as inhibitors of Plasmodium falciparum (HB3) proliferation (AID 743347; call rule not given here;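 further: plate controls were DMSO vehicle wells for no effect and artemisinin wells for full effect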); details: P. falciparum HB3 in erythrocytes, SYBR Green DNA, 72 h; at 5.51 µM (top of the series) unless noted
# Outline: as §1
# [13] = qHTS assay for small molecule activators of the human pregnane X receptor (PXR) signaling pathway (AID 720659; call rule not given here; further: 0% is about no effect)
# [14] = biological target: Cytochrome P450 3A4 (Homo sapiens) (UniProt P08684); assay: qHTS Assay for Inhibitors and Substrates of Cytochrome P450 3A4 (AID 884); further: nearly all actives have a fitted effect of over 50% in size; further: potency means the concentration at half of the fitted maximal effect
# Cytochrome P450 3A4 (Homo sapiens), sequence (P08684 whole entry, looked up): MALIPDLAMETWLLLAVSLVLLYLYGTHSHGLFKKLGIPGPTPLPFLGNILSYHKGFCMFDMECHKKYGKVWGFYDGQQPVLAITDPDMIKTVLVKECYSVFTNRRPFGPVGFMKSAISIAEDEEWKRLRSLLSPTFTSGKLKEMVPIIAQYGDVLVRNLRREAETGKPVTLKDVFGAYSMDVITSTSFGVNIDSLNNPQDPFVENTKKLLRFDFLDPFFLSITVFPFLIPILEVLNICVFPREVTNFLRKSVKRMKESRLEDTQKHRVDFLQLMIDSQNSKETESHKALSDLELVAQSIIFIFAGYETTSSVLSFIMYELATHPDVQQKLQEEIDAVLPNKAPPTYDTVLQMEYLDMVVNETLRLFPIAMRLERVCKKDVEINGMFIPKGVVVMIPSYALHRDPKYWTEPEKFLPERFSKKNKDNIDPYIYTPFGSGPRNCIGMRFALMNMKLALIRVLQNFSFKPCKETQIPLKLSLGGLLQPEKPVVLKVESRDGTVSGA
# Outline: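 20 nM human CYP3A4 with 25 uM Luciferin-PPXE (at KM) in 200 mM KPO4, preincubated 10 min with compound; NADPH regeneration started a 60 min RT reaction. Luciferin detected by luminescence, normalized to 57 uM ketoconazole as full inhibition.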
# [15] = biological target: Cytochrome P450 2C9 (Homo sapiens) (UniProt P11712); assay: qHTS Assay for Inhibitors and Substrates of Cytochrome P450 2C9 (AID 883)
# Cytochrome P450 2C9 (Homo sapiens), sequence (P11712 whole entry, looked up): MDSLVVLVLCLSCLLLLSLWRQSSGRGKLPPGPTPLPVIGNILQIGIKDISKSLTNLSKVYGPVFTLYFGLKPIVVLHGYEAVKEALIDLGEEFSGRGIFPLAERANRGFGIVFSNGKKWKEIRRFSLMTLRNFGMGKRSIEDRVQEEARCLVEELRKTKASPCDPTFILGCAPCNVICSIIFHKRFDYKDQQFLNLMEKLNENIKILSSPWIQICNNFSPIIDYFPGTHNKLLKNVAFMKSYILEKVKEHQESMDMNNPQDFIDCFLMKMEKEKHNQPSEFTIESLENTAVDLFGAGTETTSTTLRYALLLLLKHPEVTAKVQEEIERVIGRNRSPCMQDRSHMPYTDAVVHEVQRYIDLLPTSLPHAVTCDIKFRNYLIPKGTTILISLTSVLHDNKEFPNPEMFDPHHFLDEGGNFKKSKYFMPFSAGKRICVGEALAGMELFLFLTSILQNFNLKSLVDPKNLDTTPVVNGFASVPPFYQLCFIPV
# Outline: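 Signal: luciferase luminescence reporting luciferin produced by CYP2C9. Conditions: 10nM enzyme, Luciferin-H 100uM at KM, 25mM KPO4, 37C, 60 min NADPH-driven reaction. Reference: 57uM sulphaphenazole as 100% inhibition.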
# [16] = biological target: Cytochrome P450 3A4 (Homo sapiens) (UniProt P08684); assay: qHTS Assay for Activators of Cytochrome P450 3A4 (AID 885); further: potency means the concentration at half of the fitted maximal effect; nearly all actives have a fitted effect of over 65% in size
# Outline: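 Quantitative HTS format: compounds preincubated with 20nM human CYP3A4 and Luciferin-PPXE substrate at KM, reaction started by NADPH regeneration, stopped after 60 min, luciferase luminescence read 20 min later.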
structure (smiles),measurement,setting,value
CNC(=O)Oc1cc(C)c(C=Cc2cncc(C(=O)NC)c2)c(C)c1,Potency,[1],0.654 µM (active)
same,outcome,[2],inactive
Cc1ccc2c(c1)=C/C(=C\c1c(O)[nH]c(=O)[nH]c1=O)C(=O)N=2,outcome,[3],inactive
same,outcome,[4],inactive
same,outcome,[5],inactive
O=C(O)COc1ccccc1/C=C1\C(=O)NC(=O)N(CCC2=CCCCC2)C1=O,outcome,[3],inactive
same,outcome,[4],inactive
same,outcome,[5],inactive
COc1cccc(N2C(=O)NC(=O)/C(=C\c3ccc([N+](=O)[O-])s3)C2=O)c1,Potency,[6],8.49 µM (active)
same,Potency,[7],37.9 µM (active)
O=C1NC(=O)N(c2ccc(F)cc2)C(=O)/C1=C/c1ccc2c(c1)CCCN2Cc1ccccc1,Potency,[7],84.9 µM (active)
CCC[CH2][Sn]([CH2]CCC)([CH2]CCC)[O]C(=O)c1ccccc1,Potency,[8],7.08 µM (active)
CC[C@H](C)[C@H]1O[C@]2(C=C[C@@H]1C)C[C@@H]1C[C@@H](C/C=C(\C)[C@@H](O[C@H]3C[C@H](OC)[C@@H](O[C@H]4C[C@H](OC)[C@@H](NC)[C@H](C)O4)[C@H](C)O3)[C@@H](C)/C=C/C=C3\CO[C@@H]4[C@H](O)C(C)=C[C@@H](C(=O)O1)[C@]34O)O2,Potency,[8],50.1 µM (active)
CC(C)(N)CNC(=O)CC1CCC2(CC1)OOC1(O2)C2CC3CC(C2)CC1C3 (stereo not drawn),"parasite growth, % of DMSO control",[9],4.69% [at 28.5 µM]
same,"parasite growth remaining, % of DMSO control (lower = more inhibition)",[10],6.94% [at 28.5 µM]
same,"parasite growth, % of control (lower = inhibition)",[11],27.3% [at 28.5 µM]
same,"growth, % of control",[12],5.72% [at 28.5 µM]
COC(=O)C1(O)CC2OC1(C)n1c3ccccc3c3c4c(c5c6ccccc6n2c5c31)C(=O)NC4 (stereo not drawn),"parasite growth, % of DMSO control",[9],4.95%
same,"parasite growth remaining, % of DMSO control (lower = more inhibition)",[10],7.86%
same,"parasite growth, % of control (lower = inhibition)",[11],21.3%
same,"growth, % of control",[12],4.75%
[Cl][Sn]([c]1ccccc1)([c]1ccccc1)[c]1ccccc1,outcome,[13],inactive
O=C(OC1Cc2c(O)cc(O)cc2OC1c1cc(O)c(O)c(O)c1)c1cc(O)c(O)c(O)c1 (stereo not drawn),Potency,[14],20 µM (active)
CC[C@H](C(=O)[C@H](C)[C@H](O)[C@H](C)CCc1ccc(C)c(O)c1C(=O)O)[C@H]1O[C@](CC)([C@@H]2CC[C@@](O)(CC)[C@H](C)O2)C[C@H]1C,Potency,[14],7.94 µM (active)
COc1cc2c3cc1Oc1c(OC)c(OC)cc4c1[C@@H](Cc1ccc(O)c(c1)Oc1ccc(cc1)C[C@@H]3N(C)CC2)N(C)CC4,Potency,[14],20 µM (active)
C[C@@]12CC[C@@H]3c4ccc(O)cc4CC[C@H]3[C@H]1CC[C@H]2O,Potency,[15],inactive
CC(C)C(C)/C=C/C(C)C1CCC2C3=CCC4CC(=O)CC[C@@]4(C)C3CC[C@]21C (stereo partly drawn),Potency,[14],inactive
same,Potency,[16],25.1 µM (active)
